Laboratory results published in PubChem BioAssay.
Calls of active or inactive are those of the source.

What was measured:
[1] = E. coli DRC41 culture turbidity changes, primary screen, E. coli filamentation inducer project, strain DRC41, OD650, 48 h (AID 1152);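 also: E. coli MC1000 strain DRC41 lacking acrAB efflux pump and sulA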; conditions: E. coli DRC41 (acrAB sulA), higher = more signal, called active from +8 up or from −8 down
[2] = small-molecule binders of probe aLefty1, primary screen, biochemical, small-molecule microarray, 635/667 nm fluorescence (AID 1153); conditions: higher = more signal;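 also: score merges spot fluorescence with signal-to-noise ratio from the scanned slide images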
[3] = PSAC antagonists in infected red cells, primary screen, cell-based, P. falciparum Indochina, OD700, 1 h (AID 1154); conditions: P. falciparum Indochina infected RBC osmotic lysis, higher = more signal, called active from +8 up or from −8 down
[4] = PSAC antagonists in infected red cells, primary screen, cell-based, P. falciparum Indochina, OD700, 2 h (AID 1155);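 also: lysis reports solute entry through the parasite surface anion channel PSAC; channel blockers reduce lysis of infected cells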; conditions: P. falciparum Indochina infected erythrocytes, osmotic lysis OD700; higher = more signal, called active from +8 up or from −8 down
[5] = osmotic lysis modulators in infected erythrocytes, primary screen, PSAC antagonist project, cell-based, P. falciparum Indochina, OD700, 3 h (AID 1156); conditions: higher = more signal, called active from +8 up or from −8 down
[6] = PSAC antagonists in infected red cells, primary screen, cell-based, P. falciparum Indochina, OD700, 18 h (AID 1157); conditions: P. falciparum Indochina infected erythrocytes, osmotic lysis OD700, 18 h; higher = more signal, called active from +8 up or from −8 down
[7] = modulators of S6 phosphorylation in cells, primary screen, cell-based, A549, cytoblot, luminescence, serum-stimulated (AID 1158); conditions: A549 phospho-S6 cytoblot, 5 h, higher = more signal;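 also: serum-stimulated A549 lung adenocarcinoma cells; signal is phosphorylated S6 detected by cytoblot immunostaining with HRP secondary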
[8] = target: NADPH oxidase 2 (Homo sapiens) (UniProt P04839); assay: NOX2-dependent H2O2 signal modulators, primary screen, NOX inhibitor project, cell-based, HEK293-NOX2, PMA-stimulated, Amplex Red fluorescence (AID 1159); conditions: 45 min, higher = more signal, called active from +8 up or from −8 down; also: test concentration not given here
Sequence of NADPH oxidase 2 (Homo sapiens) (P04839 whole entry, looked up): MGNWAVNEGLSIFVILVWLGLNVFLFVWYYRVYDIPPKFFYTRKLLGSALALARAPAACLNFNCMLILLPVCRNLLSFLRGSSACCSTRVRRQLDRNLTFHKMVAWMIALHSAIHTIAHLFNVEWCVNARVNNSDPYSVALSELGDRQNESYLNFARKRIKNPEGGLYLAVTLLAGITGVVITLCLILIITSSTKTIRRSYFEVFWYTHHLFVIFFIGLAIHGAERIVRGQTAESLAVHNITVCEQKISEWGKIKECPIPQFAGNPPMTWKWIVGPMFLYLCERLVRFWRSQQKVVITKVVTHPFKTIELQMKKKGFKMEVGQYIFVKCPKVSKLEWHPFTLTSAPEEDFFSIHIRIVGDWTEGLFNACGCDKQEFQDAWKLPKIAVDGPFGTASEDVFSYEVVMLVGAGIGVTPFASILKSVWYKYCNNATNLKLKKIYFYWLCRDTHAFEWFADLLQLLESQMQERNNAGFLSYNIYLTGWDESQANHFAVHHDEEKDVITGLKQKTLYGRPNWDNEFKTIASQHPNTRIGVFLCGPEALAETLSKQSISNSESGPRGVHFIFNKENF

[9] = target: NADPH oxidase 4 (Homo sapiens) (UniProt Q9NPH5); assay: NOX4-dependent H2O2 signal modulators, primary screen, NOX inhibitor project, cell-based, HEK293-NOX4, tetracycline-induced, Amplex Red fluorescence (AID 1160); conditions: 45 min, higher = more signal, called active from +8 up or from −8 down
Sequence of NADPH oxidase 4 (Homo sapiens) (Q9NPH5 whole entry, looked up): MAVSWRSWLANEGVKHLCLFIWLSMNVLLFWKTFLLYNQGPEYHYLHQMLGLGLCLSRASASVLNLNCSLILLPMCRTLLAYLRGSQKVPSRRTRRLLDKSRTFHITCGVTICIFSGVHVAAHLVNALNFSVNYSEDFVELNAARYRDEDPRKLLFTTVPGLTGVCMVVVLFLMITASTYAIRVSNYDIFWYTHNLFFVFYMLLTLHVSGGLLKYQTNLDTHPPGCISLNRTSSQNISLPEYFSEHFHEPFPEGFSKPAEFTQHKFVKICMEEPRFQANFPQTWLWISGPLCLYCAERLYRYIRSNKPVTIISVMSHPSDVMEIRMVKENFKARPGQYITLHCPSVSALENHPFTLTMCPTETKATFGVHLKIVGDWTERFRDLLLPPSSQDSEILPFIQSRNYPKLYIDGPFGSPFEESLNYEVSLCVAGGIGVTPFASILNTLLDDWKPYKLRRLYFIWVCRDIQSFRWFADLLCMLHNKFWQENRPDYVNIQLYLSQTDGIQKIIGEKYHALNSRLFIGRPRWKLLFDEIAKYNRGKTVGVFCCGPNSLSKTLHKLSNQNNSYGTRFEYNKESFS

[10] = target: NADPH oxidase 5 (Homo sapiens) (UniProt Q96PH1); assay: NOX5-dependent H2O2 signal modulators, primary screen, NOX inhibitor project, cell-based, HEK293-NOX5, Amplex Red fluorescence (AID 1161); conditions: HEK293-NOX5, ionomycin, 45 min, higher = more signal
Sequence of NADPH oxidase 5 (Homo sapiens) (Q96PH1 whole entry, looked up): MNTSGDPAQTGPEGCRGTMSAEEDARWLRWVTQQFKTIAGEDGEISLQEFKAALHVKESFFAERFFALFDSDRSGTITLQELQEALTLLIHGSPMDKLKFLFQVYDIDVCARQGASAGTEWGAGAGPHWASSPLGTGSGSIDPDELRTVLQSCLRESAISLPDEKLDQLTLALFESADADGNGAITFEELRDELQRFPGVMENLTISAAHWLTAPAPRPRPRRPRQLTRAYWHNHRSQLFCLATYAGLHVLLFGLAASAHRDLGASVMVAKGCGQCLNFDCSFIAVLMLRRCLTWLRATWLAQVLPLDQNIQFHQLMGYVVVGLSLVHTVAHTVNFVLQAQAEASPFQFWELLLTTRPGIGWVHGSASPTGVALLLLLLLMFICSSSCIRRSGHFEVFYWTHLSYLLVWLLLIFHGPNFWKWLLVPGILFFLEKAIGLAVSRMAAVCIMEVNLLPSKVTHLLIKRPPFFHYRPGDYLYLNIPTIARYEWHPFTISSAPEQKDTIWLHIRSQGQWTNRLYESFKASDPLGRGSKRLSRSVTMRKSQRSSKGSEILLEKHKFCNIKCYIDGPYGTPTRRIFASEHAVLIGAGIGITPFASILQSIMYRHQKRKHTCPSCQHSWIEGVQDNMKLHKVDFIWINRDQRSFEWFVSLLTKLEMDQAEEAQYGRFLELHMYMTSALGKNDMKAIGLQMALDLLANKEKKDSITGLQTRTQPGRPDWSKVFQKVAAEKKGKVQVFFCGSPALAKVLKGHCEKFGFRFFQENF

Compound | z-score [1] | composite z-score [2] | z-score [3] | z-score [4] | z-score [5] | z-score [6] | z-score [7] | z-score [8] | z-score [9] | z-score [10]
CC(C)NC(=O)[C@@H]1c2ccccc2C(=O)N(Cc2ccccc2Cl)[C@H]1c1ccc(CO)cc1 | 1.09 (inactive) | 0.509 | 2.67 (inactive) | 1.05 (inactive) | 0.796 (inactive) | 0.183 (inactive) | -0.469 | -0.444 (inactive) | 0.715 (inactive) | 0.376
CC(C)CNC(=O)[C@@]1(c2ccc([N+](=O)[O-])cc2)CC(=O)N(CC23CC4CC(CC(C4)C2)C3)[C@@H]1c1ccc(CO)cc1 | 2.76 (inactive) | 0.227 | 2.75 (inactive) | -0.14 (inactive) | 0.856 (inactive) | -0.36 (inactive) | 0.802 | -0.129 (inactive) | -1.06 (inactive) | 0.965
Cc1ccc(S[C@]2(C(=O)NCCN3CCOCC3)CC(=O)N(Cc3cc(C(F)(F)F)cc(C(F)(F)F)c3)[C@@H]2c2ccc(CO)cc2I)cc1 | 0.288 (inactive) | 0.0742 | 2.66 (inactive) | -0.599 (inactive) | -1.61 (inactive) | -1.68 (inactive) | 0.704 | 2.05 (inactive) | -0.995 (inactive) | 3.01
C=C(COC)/C(=C/C[C@H](OC(=O)c1ccncc1)c1cccc(OCCO)c1)c1cc(C(=O)OC)ccc1OC | 0.395 (inactive) | 0.132 | 13.5 (active) | 2.26 (inactive) | 2.48 (inactive) | 0.773 (inactive) | -0.625 | 0.32 (inactive) | 0.00792 (inactive) | -1.51
[N-]=[N+]=NCc1ccccc1[C@H]1OC(c2ccc(OCCCO)cc2)=N[C@@]1(CCS(=O)(=O)c1ccccc1)C(=O)N1CCOCC1 | -0.0978 (inactive) | 1.08 | 24.4 (active) | 9.51 (active) | 1.76 (inactive) | 0.885 (inactive) | -0.362 | 1.24 (inactive) | 2.19 (inactive) | 1.98
CCCCCCCCCCC(O)C1C=CC2C(=O)N(Cc3ccccc3)C(=O)C2N1n1cnnc1 (stereo not given) | -1.55 (inactive) | 0.918 | 1.32 (inactive) | -0.595 (inactive) | 1.6 (inactive) | -2.48 (inactive) | 1.19 | -2.6 (inactive) | -1.1 (inactive) | -4.63
COCCOC(=O)N1C(=O)[C@@]2(c3cc(C#CCNC(N)=O)ccc31)[C@H](c1ccccc1OCCO)N1[C@H](c3ccccc3)[C@H](c3ccccc3)OC(=O)[C@H]1[C@@H]2C(N)=O | -0.816 (inactive) | -0.111 | 4.2 (inactive) | 0.655 (inactive) | 0.4 (inactive) | 0.344 (inactive) | -0.463 | 2.29 (inactive) | -0.672 (inactive) | -0.584
CC(C)N1C(=O)C[C@@](C(=O)NCc2ccccc2)(c2ccc([N+](=O)[O-])cc2)[C@H]1c1ccc(CO)cc1 | 1.05 (inactive) | -0.409 | 1.58 (inactive) | -0.273 (inactive) | 1.03 (inactive) | 0.449 (inactive) | -0.081 | -0.85 (inactive) | -0.235 (inactive) | -1.72
C=CCC(OC(C)=O)[C@@H]1[C@@H](N(Cc2cc3ccccc3o2)C(=O)c2ccc(C)cc2)c2cc(OCCCO)ccc2N1C(=O)c1ccc2ccccc2c1 (stereo not given in full) | 2.19 (inactive) | 0.168 | 1.32 (inactive) | 0.393 (inactive) | -0.44 (inactive) | 0.0878 (inactive) | 0.147 | 0.355 (inactive) | 0.89 (inactive) | 2.7
COc1ccc(C(O)C2C=CC3C(=O)NC(=O)C3N2Nc2ccccn2)cc1OCc1ccccc1 (stereo not given) | -0.325 (inactive) | -0.106 | 1.68 (inactive) | 0.396 (inactive) | 0.479 (inactive) | 1.04 (inactive) | -0.432 | -1.49 (inactive) | -3.05 (inactive) | -2.03
CCOC(=O)C1=CC[C@@H](c2ccccc2)N(S(=O)(=O)c2ccc(C)cc2)[C@H]1C(=O)OCC | -0.488 (inactive) | 0.632 | 3.81 (inactive) | 1.17 (inactive) | -0.54 (inactive) | 0.583 (inactive) | -0.338 | 0.439 (inactive) | -1.45 (inactive) | -0.75
COCCOC(=O)N1C(=O)[C@@]2(c3ccccc31)[C@H](C(=O)Nc1nc3ccccc3s1)[C@H]1C(=O)O[C@H](c3ccccc3)[C@H](c3ccccc3)N1[C@@H]2c1ccc(OCCO)cc1 | 0.258 (inactive) | 0.258 | 4.45 (inactive) | 1.76 (inactive) | 0.505 (inactive) | 1.63 (inactive) | 0.44 | -0.207 (inactive) | 0.842 (inactive) | 2.22
CC1CC/C=C\[C@H]2OC34C=CCN(Cc5ccccc5)C(=O)[C@H]3N(CCCCCO)C(=O)[C@@H]4C2C(=O)O1 (stereo not given in full) | -0.94 (inactive) | -0.326 | -0.365 (inactive) | -0.0369 (inactive) | -0.692 (inactive) | -0.0374 (inactive) | -0.689 | 0.852 (inactive) | -0.14 (inactive) | 1.34
CC(C)NC(=O)[C@@H]1c2ccccc2C(=O)N(Cc2ccccc2)[C@H]1c1ccc(CO)cc1 | -0.355 (inactive) | 0.108 | 1.36 (inactive) | 0.573 (inactive) | 1.65 (inactive) | 0.351 (inactive) | 0.0506 | -0.767 (inactive) | 0.333 (inactive) | -1.66
COCCOC(=O)N1C(=O)[C@@]2(c3cc(C#CCC(C(=O)OC)C(=O)OC)ccc31)[C@H](c1ccc(O)cc1)N1[C@H](c3ccccc3)[C@H](c3ccccc3)OC(=O)[C@H]1[C@@H]2C(N)=O | -0.648 (inactive) | 0.245 | 9.52 (active) | 1.33 (inactive) | 0.0021 (inactive) | 0.213 (inactive) | -0.185 | 1.4 (inactive) | 0.525 (inactive) | 1.14
O=C(NCc1ccccc1)[C@]1(CCS(=O)(=O)c2ccccc2)N=C(c2ccc(OCCCO)cc2)O[C@@H]1c1ccccc1 | 0.673 (inactive) | -0.345 | 24 (active) | 6.86 (inactive) | 1.85 (inactive) | 1.45 (inactive) | -0.402 | 0.0459 (inactive) | 0.902 (inactive) | 0.242
CC(C)(C)N1CC=CC23O[C@@H]4C=CCOC(=O)[C@@H]4[C@H]2C(=O)N(CCCCCO)[C@@H]3C1=O (stereo not given in full) | -0.197 (inactive) | -0.0094 | 0.987 (inactive) | 0.624 (inactive) | 1.47 (inactive) | 0.453 (inactive) | -0.301 | 1.27 (inactive) | 0.436 (inactive) | 1.52
